The list is not random: actives were taken first. Their share in the collection is about 4.1%.
CHT allo act = allosterically activates the human high affinity choline transporter; Q9GZV3; CHT-expressing cells, membrane potential dye, choline EC20; active compounds read high; LV-AA mutant CHT in HEK293 cells; B-score at 10 µM; 310,000 tested, 0.49% active; AID 488977;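 active = initial fluorescence not abnormally high and integrated response B-score, plate-corrected, over 3 SD above library mean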
Target sequence (Q9GZV3 whole entry, looked up): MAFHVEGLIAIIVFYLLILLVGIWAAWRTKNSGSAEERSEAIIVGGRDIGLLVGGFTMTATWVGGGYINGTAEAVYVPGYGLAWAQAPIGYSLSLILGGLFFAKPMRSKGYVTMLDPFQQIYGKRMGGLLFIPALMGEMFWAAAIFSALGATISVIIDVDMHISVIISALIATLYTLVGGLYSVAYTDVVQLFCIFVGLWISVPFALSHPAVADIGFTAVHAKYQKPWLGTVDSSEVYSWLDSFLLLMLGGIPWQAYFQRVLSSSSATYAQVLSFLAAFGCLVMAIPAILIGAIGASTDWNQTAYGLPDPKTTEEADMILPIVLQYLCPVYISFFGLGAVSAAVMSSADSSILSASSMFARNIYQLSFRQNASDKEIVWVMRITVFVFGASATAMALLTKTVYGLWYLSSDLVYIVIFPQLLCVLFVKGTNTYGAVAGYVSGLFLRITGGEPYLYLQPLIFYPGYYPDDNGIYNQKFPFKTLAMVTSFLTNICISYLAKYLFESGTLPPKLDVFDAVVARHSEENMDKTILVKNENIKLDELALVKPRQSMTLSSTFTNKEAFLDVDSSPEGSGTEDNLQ
CHT block = human CHT choline transport inhibition. B-score at 10 µM. CHT-expressing cells, membrane potential dye, choline response; active compounds read low. 310,000 tested, 0.86% active;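 active = B-score over 3 SD under the library average, and starting fluorescence ratio not unusually high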;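 note: choline stimulus applied at its EC90 after an EC20 pre-addition; B-score computed on integrated fluorescence ratio after choline addition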
MEKK3 PB1 HTS = MEKK3-MEK5 PB1 interaction, increase or decrease | bead-based flow cytometry, Alexa488-MEK5 binding to MEKK3; actives lie on both sides; 0 = blocked by unlabeled MEK5, 100 = vehicle | binding response (% of control), % at 10 µM | 290,000 tested, 1.4% active;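 active = binding response more than 3 SD above or below the average of its plate-row segment, actives on both sides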;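 note: Alexa488 bead fluorescence after subtracting the streptavidin-only scavenger bead signal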
Mot1-301 SUMO = SUMOylation pathway inhibition by Mot1-301 growth rescue; S. cerevisiae Mot1-301 growth rescue, ATP luminescence, 38.5C; percent above DMSO median, 100 means doubled; growth rescue, % at 18.8 µM; 320,000 tested, 1% active; AID 2716;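 active = every valid replicate shows activation above 250% relative to neutral control wells; inactive = the rest, any valid replicate at or below 250%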
MEKK2mut PB1 HTS = signal of MEK5 binding to mutant human MEKK2 PB1 domain | bead flow cytometry, Alexa488-MEK5 binding to MEKK2 mutant | percent response, % at 10 µM | 290,000 tested, 0.35% active | AID 1530; in the data active = percent response above about 24%, passing the limit was not always enough
MEKK2wt PB1 HTS = raises or lowers MEK5 binding to wildtype human MEKK2 PB1 domain; Q9Y2U5; bead flow cytometry, Alexa488-MEK5 binding to MEKK2 WT; actives lie on both sides; binding response (% of control), % at 10 µM; 290,000 tested, 1.1% active; AID 1531; in the data active = binding response below about 67% or above about 130%
CHT activ conf = human CHT activation, confirmatory screen | shares compounds with CHT allo act | CHT-expressing cells, membrane potential dye fluorescence (FDSS); % of choline EC20–EC90 response window; HEK293 expressing CHT LV-AA mutant; choline added at its EC20 | activation, % at 10 µM | 2,500 tested, 91% active;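 active = primary screen active, with duplicate mean activation above negative control mean plus 3 SD, cut at about 11% in these data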
HEK293 MP dye = CHT activator counter-screen hit in parental HEK293 cells | shares compounds with CHT allo act | membrane potential dye fluorescence (FDSS); measured after EC20 choline addition | ratio readout change at 10 µM, hits read low | 2,500 tested, 62% active | AID 623908;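 active = duplicate-averaged ratio beyond 3 SD from buffer wells, up or down, though filed actives are nearly all decreases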
A number is an active result; 0 = inactive; - = no result shown.

SMILES	CHT allo act	CHT block	MEKK3 PB1 HTS	Mot1-301 SUMO	MEKK2mut PB1 HTS	MEKK2wt PB1 HTS	CHT activ conf	HEK293 MP dye
COc1cc(CC2(CCc3ccncc3)C(=O)NC(=O)NC2=O)cc(OC)c1OC	0	0	0	0	0	0	-	-
CCc1nc2ccc(N3CCN(C)CC3)cc2nc1CC	0	0	0	0	0	0	-	-
CCN(CC)CCN1Cc2ccccc2C1=N	11	0	0	0	0	0	75	-73
CCOP(=O)(OCC)C(O)c1ccc(OC)c(OC)c1 (stereo not drawn)	0	0	0	0	0	0	-	-
CCCCn1c(N)c(C(=O)NCCN2CCOCC2)c2nc3ccccc3nc21	0	0	0	0	0	0	-	-
COCCCN=Cc1c(O)[nH]c(=S)[nH]c1=O	0	0	0	-	0	0	-	-
Cc1cc(C)[n+](CCCC[n+]2c(C)cc(C)cc2C)c(C)c1	7.9	0	-	0	-	-	73	-99
O=C1Nc2ccccc2/C1=C/c1cnc[nH]1	0	0	0	0	0	0	45	-30
COc1cc2c3c(c1OC)-c1cc(O)ccc1CC3NCC2 (stereo not drawn)	0	0	0	0	0	0	48	-42
COC(=O)C1=C(c2cccc(OCc3ccccc3)c2)C[C@@H]2CC[C@H]1N2C(=O)NCCCc1ccccc1	-	-	-	0	-	-	-	-
c1ccc(-c2[nH]c(-c3ccccc3)[n+](CC3CO3)c2-c2ccccc2)cc1 (stereo not drawn)	0	0	0	0	0	0	25	0
Cc1ccc(-c2cc(-c3ccc(C)cc3)[n+](-c3ccc(C(=O)[O-])cc3)c(-c3ccc(C)cc3)c2)cc1	9.7	0	-	0	-	-	12	-35
CN(C)C(=O)Oc1cccc(OCc2n(C)c3ccccc3[n+]2C)c1	7	0	0	0	0	0	55	-42
COc1ccc2[nH]c(C)c(CCNCc3cc(OC)c4c(c3)OCO4)c2c1	-	-	-	0	-	-	-	-
O=[N+]([O-])c1ccc(N2CCNCC2)cc1N1CCCCC1	0	0	0	0	0	0	-	-
CCN(CC)C1=NC(=[N+](CC)CC)c2ccccc21	8.7	0	0	0	0	0	64	-56
C[n+]1c(-c2ccccc2)c2cc(N)ccc2c2ccc(N)cc21	9.2	0	0	0	0	0	38	-77
NCCNc1ccc([N+](=O)[O-])c2cccnc12	6.6	0	0	0	0	0	32	-72
COP(=O)(OC)/C(C=O)=N/Nc1ccc([N+](=O)[O-])cc1	0	0	0	0	0	0	-	-
Cc1cc(-c2ccccc2)cc(C)[n+]1Cc1ccccc1	7.4	0	-	0	-	-	12	-29
NP(=O)(OCCCc1ccccc1)Oc1ccccc1Cl (stereo not drawn)	0	0	0	0	0	0	-	-
COCCN1Cc2cc(=O)n3c([nH]c4ccccc43)c2C1=N	0	0	0	0	0	0	53	-42
N=C1c2ccccc2CN1NC(=O)c1ccccc1	0	0	0	0	0	0	-	-
CNC(=S)N(C)CCc1cc2c(c(OC)c1/C=C1/C(=O)NC(=O)N(C)C1=O)OCO2	6.6	0	0	0	0	0	37	-54
O=[N+]([O-])c1ccc(N2CCCC2)cc1N/N=C1\CN2CCC1CC2	6.5	0	0	0	0	0	55	-73
SMILES	CHT allo act	CHT block	MEKK3 PB1 HTS	Mot1-301 SUMO	MEKK2mut PB1 HTS	MEKK2wt PB1 HTS	CHT activ conf	HEK293 MP dye
C[C@]12CCC3C(CC[C@H]4C[C@@H](O)CC[C@]34C)C1C[C@H](Br)[C@@H]2O (stereo partly drawn)	-	-	-	0	-	-	-	-
CCOc1cc(-c2nc3c(C)cccn3c2NCC2CCCO2)ccc1O (stereo not drawn)	6.4	0	0	0	0	0	56	-34
Cc1ccc2c(c1)C1CN(C)CCC1N2C(=O)/C=C/c1ccc2c(c1)OCO2 (stereo not drawn)	0	0	0	0	0	0	-	-
N=C1c2ccccc2CN1c1cccc([N+](=O)[O-])c1	0	0	0	0	0	0	54	-38
COc1ccccc1-n1c(-c2ccccc2F)nc2ccccc2c1=O	0	0	-	0	-	-	-	-
Cc1ccc(-c2cc(-c3ccccc3)cc(-c3ccccc3)[n+]2-c2ccccc2)cc1	0	0	-	0	-	-	-	-
CN1CCN(c2ccc3nccnc3c2)CC1	0	0	0	0	0	0	16	0
CCCCn1c(O)c(C(C)=NCCCn2ccnc2)c(=O)[nH]c1=O	0	0	0	0	0	0	-	-
Cc1cc(N2CCOCC2)nc2ccc(NC(=O)CCC(=O)N3CCC4(CC3)OCCO4)cc12	0	0	-	-	-	-	53	-38
O=C(NC1CN2CCC1CC2)c1ccc(-c2ccc([N+](=O)[O-])cc2)o1 (stereo not drawn)	0	0	0	0	0	0	-	-
COC(=O)C1=C(c2ccc(F)cc2F)C[C@@H]2CC[C@H]1N2C(=O)NCCOc1ccccc1	-	-	-	0	-	-	-	-
C=Cn1ccnc1P(=S)(c1ccc(Cl)cc1)c1nccn1C=C	0	0	0	-	0	0	-	-
O=C(O)c1c[nH]c2ccc(S(=O)(=O)N(CCCl)CCCl)cc12	0	0	0	0	0	0	-	-
CN1[C@@H]2CC[C@H]1CC(OC1c3ccccc3CCc3ccccc31)C2 (stereo partly drawn)	0	0	-	0	-	-	-	-
COc1ccc(C(=O)OC2C[C@H]3CC[C@H](C2)N3C)cc1OC (stereo partly drawn)	6.6	0	-	327	-	-	40	-32
O=[N+]([O-])c1ccc(N2CCCNCC2)c2ncccc12	9.3	0	0	0	0	0	48	-89
COc1ccc(NC2=NCCCS2)cc1OC	0	0	0	0	0	0	-	-
CN1/C(=C\C=C2C(=O)NC(=S)NC2=O)C(C)(C)c2ccccc21	-	-	0	-	0	0	-	-

Screens as filed in PubChem BioAssay.
